A selection: hits, their analogues and other compounds. The true share with any hit is near 2.4%.
BRCT PPI green = blocks human BRCA1 BRCT binding to phosphopeptide, green readout | P38398 | BRCA1 BRCT-phosphopeptide binding, green fluorescence polarization | Potency, µM (top dose mostly 76.9 µM), hits mostly inhibitors | hit rate 0.05% among 75,000 | AID 875
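Fluorescence polarization: His-tagged BRCT (~35 kDa BRCA1 C-terminus, 250 nM) bound to 100 nM fluorescein-labeled phosphorylated 10-aa BACH1 peptide, pH 7.3 phosphate buffer with DTT and Tween 20. Compounds incubated 12 min at room temperature; inhibition read as lowered polarization.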
BRCT inh red = disrupts BRCA1 BRCT binding to phosphoprotein, red fluorophore readout | P38398 | BRCT-phosphopeptide binding, red fluorescence polarization | Potency, µM (top dose mostly 76.9 µM), hits mostly inhibitors | hit rate 0.03% among 75,000 | AID 892
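Fluorescence polarization: 100 nM His-tagged BRCA1 BRCT with 100 nM TAMRA-labelled phospho-BACH1 decapeptide, phosphate buffer pH 7.3 with 150 mM NaCl, DTT, 0.01% Tween 20; 12 min RT. Binding inhibition seen as FP decrease.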
YjeE inh = displaces an ADP probe from E. coli YjeE (TsaE); purified YjeE enzyme, qHTS inhibition assay; Potency, µM; hit rate 0.05% among 71,000
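Fluorescence polarization of a BODIPY Texas Red–ADP probe (2 uM) bound to purified YjeE (10 uM) was read after 15 min room-temperature incubation with compounds. Loss of polarization marks inhibitors; ADP serves as titrated control.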
DNA Pol III inh = inhibitors of bacterial DNA polymerase III holoenzyme | Potency, µM (top dose mostly 57.1 µM) | AID 603 | hit rate 0.25% among 71,000 | reconstituted DNA polymerase III holoenzyme replication, biochemical
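Reconstituted *E. coli* holoenzyme (0.35 nM Pol III, 1 nM beta, 154 nM SSB, 2 nM primase) was preincubated with compound for 15 min at RT. Synthesis on 1.4 nM ssM13Gori ran 35 min, then was stopped with PicoGreen/EDTA and read as dsDNA fluorescence.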
Hsp90 Hop PPI = changes Hsp90-Hop TPR2A binding signal, up or down; hit rate 0.44% among 71,000; Potency, µM (titrated, usually from 57 µM); AlphaScreen TPR2A-His6 binding biotin-Hsp90 C-terminal peptide; AID 595; active means well fitted curve in either direction with a large enough effect; inconclusive means small, poorly fitted or top-dose-only effect, or another doubt
Tau fil binding = binds recombinant human tau filaments. recombinant tau filaments, thioflavin S fluorescence, 15 h; filaments grown with octadecylsulfate alongside compound. Potency, µM (doses to about 57.1 µM). hit rate 2% among 71,000. AID 596;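 further: actives lower thioflavin S fluorescence by blocking filaments or displacing dye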
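Read-out: ThS fluorescence, 450 nm excitation/510 nm emission; lower signal marks blocked filament formation or displaced dye. Tau at 1 uM with 30 uM ODS, 10 uM ThS, 5 mM DTT, 100 mM NaCl, 10 mM HEPES pH 7.4; 15 h, 37 C.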
A number is an active result; i = inactive; ? = inconclusive; nt = no result shown; ! = not active in a repeat; [ ] = remark or other dose. Unless noted, the call rests on the fitted dose curve; in most records, active means well fitted curve in the direction sought with a large enough effect; inconclusive means small, poorly fitted or top-dose-only effect, or another doubt; inactive means no such curve, though single readings can be large; an effect the other way counts as inactive or inconclusive.

SMILES	BRCT PPI green	BRCT inh red	YjeE inh	DNA Pol III inh	Hsp90 Hop PPI	Tau fil binding
CCCCCCC[n+]1ccc(-c2cc[n+](CCCCCCC)cc2)cc1	i	i	i	i	i	16µM
Cl.Cl.Cl.Cl.Cl.Cl.N.N.N.N.NNNNN.NNNNN.O.O.[Ru].[Ru].[Ru]	i	i	79µM	?	?	?
CC(=O)[O-].CC(=O)[O-].O.O.[Cd+2]	i	i	?	0.25µM	i	i
Cc1cc(Cl)ccc1OCC(=O)N1CCN(C)CC1	i	i	i	i	i	i
C[C@@]12CC[C@H]3[C@@H](CCC4=C(O)C(=O)CC[C@]43C)[C@H]1CCC2=O	i	i	i	i	i	i
COc1cc2c(cc1OC)[C@@]13CCN4C=C5CCO[C@H]6CC(=O)N2[C@@H]1[C@@H]6[C@H]5C[C@H]43	i[15.4 µM]	i[15.4 µM]	i	i[11.4 µM]	i[11 µM]	i[11.4 µM]
C[C@@H](Cc1ccc2c(c1)OC(C(=O)O)(C(=O)O)O2)NC[C@H](O)c1cccc(Cl)c1	i	i	i	i	i	i
c1cc2cc(c1)C[n+]1ccc(c3ccccc31)NCc1ccc(cc1)CNc1cc[n+](c3ccccc13)C2	i	i	i	32µM	i	i
Nc1nc(N)c(N=Nc2ccc([As](=O)(O)O)c(O)c2)c(N)n1	i[15.4 µM]	i[15.4 µM]	i	i[11.4 µM]	i[11 µM]	i[11.4 µM]
N#CC(C#N)=Cc1cc(O)c(O)c(O)c1	i	i	i	i	7.9µM	i
CC1=NN(c2ccccc2)C(=O)[C@@H]1N=Nc1ccc([As](=O)(O)O)c(O)c1	i[15.4 µM]	i[15.4 µM]	i	i[11.4 µM]	i[11 µM]	3.2µM
CNc1ccc2oc(C[C@H]3O[C@]4(CC[C@H]3C)O[C@H]([C@H](C)C(=O)c3ccc[nH]3)[C@H](C)C[C@H]4C)nc2c1C(=O)O	i	i	i	i	i	40µM
CCC1C(=O)OCC1Cc1cncn1C (stereo not given)	i	i	i	i	i	40µM
CC(=O)[C@@H]1CC[C@H]2[C@H]3CC[C@H]4C[C@@H](O)CC[C@]4(C)[C@@H]3CC[C@]12C	i	i	i	i	i	i
CN(N=O)c1ccc(O)c(O)c1	10µM	6.3µM	i	0.4µM	3.2µM	i
CN1CCN(C(=O)COc2ccc3ccccc3c2Br)CC1	i	i	i	i	2.5µM	16µM
CN1Cc2ccccc2[C@@H]2c3cccc4[nH]cc(c34)C[C@H]21	i	i	i	i	i	25µM
O=C(Nc1ccc2c(c1)OCO2)c1cn(Cc2ccc(F)cc2)nn1	i	i	i	i	i	13µM
NCCc1cc(O)c(O)cc1O	i[3.08 µM]	i	nt	nt	nt	nt
CCCCCCCCCCCCCC(=O)O[C@H]1[C@@H](C)[C@@]2(O)[C@@H](C=C(CO)C[C@]3(O)C(=O)C(C)=C[C@@H]23)C2C(C)(C)[C@]21OC(C)=O (stereo not given in full)	i	i	i	i	i	i
N#C/C(=C\c1ccc(O)c(O)c1)C(N)=S	i	i	i	i	?	i
CC1=C[C@@H]2c3cccc4[nH]cc(c34)C[C@H]2N(C)C1	nt	nt	i	i	i	i
[O]=[Cr](=[O])([OH])[O][Cr](=[O])(=[O])[OH]	i	i	i	5µM!	?	1.3µM!
C[C@]12CC[C@H](O)C[C@@H]1CC[C@H]1[C@H]2CC[C@]2(C)[C@H](C(=O)CO)CC[C@@H]12	i	i	i	i	i	i
N[C@@H](Cc1cc(O)c(O)cc1O)C(=O)O	?	?	i	0.4µM	7.9µM	25µM
CC(C)[C@H]1C(=O)N2CCC[C@@H]2[C@]2(O)O[C@@](NC(=O)[C@H]3C=C4c5cccc6[nH]cc(c56)C[C@H]4N(C)C3)(C(C)C)C(=O)N12	nt	nt	i	i	i	i
O=C1CC[C@@]2(O)[C@H]3Cc4ccc(O)c5c4[C@@]2(CCN3CC2CC2)[C@@H]1O5	i	i	i	i	i	?
CC[n+]1c(-c2ccccc2)c2cc(N)ccc2c2ccc(N)cc21	?	?	79µM	2µM	i	0.32µM
C/C=C1\C[C@H](C)[C@](O)(CO)C(=O)OCC2=CCN3CC[C@@H](OC1=O)[C@@H]23	nt	nt	i	i	i	i
COc1cc2c(cc1OC)-c1c(O)c(OC)cc3c1[C@@H](C2)N(C)CC3	nt	nt	i	i	?	32µM
